Reference: PubChem BioAssay (Tox21)
Where “and” joins values, the source holds several entries; their conditions need not be identical. Equal entries are not always repeated. Inconclusive results are not listed. A call without a number means that no potency is given here. Where a structure was tested more than once in an assay, its records may differ in their call. Calls of active or inactive are those of the source. Calls come from the whole dose curve; as a rule, active = well fitted curve in the direction sought with a large enough effect in the repeat runs; inconclusive = weak or mixed curves; inactive = no such curve, though single readings can be large; an effect the other way counts as inactive or inconclusive.

Legend:
[1] = Human pregnane X receptor (PXR) small molecule agonists, qHTS cell viability counter screen (AID 1346977); note: nearly all actives have a fitted effect of over 50% in size; note: potency is the fitted concentration of half-maximal effect
Outline: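 After a 5hr pre-incubation, PXR-Luc HepG2 cells received compounds plus positive control in DMSO and were kept 24hr at 37C. Cell viability was quantified by fluorescence from CellTiter-Fluor added for the final hour.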

[2] = Caspase-3/7 induction in HepG2 cells by small molecules, qHTS assay (AID 1346978); note: nearly all actives have a fitted effect of over 15% in size; note: potency is the fitted concentration of half-maximal effect
Outline: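 Wild-type HepG2 cells (2,000/well) were settled 5 h at 37 C, 5% CO2, then exposed to compounds in DMSO for 17 h. Caspase-3/7 activity was read by luminescence 30 min after adding Caspase-Glo 3/7 reagent at room temperature.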

[3] = Caspase-3/7 induction in CHO-K1 cells by small molecules, qHTS cell viability counter screen (AID 1346979); note: nearly all actives have a fitted effect of over 35% in size; note: potency is the fitted concentration of half-maximal effect
Outline: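 Multiplexed with Caspase-Glo 3/7 in CHO-K1 cells, this counter screen added CellTiter-Fluor after 16hr of compound exposure and recorded fluorescence 1hr later.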

[4] = Caspase-3/7 induction in CHO-K1 cells by small molecules, qHTS assay (AID 1346980); note: nearly all actives have a fitted effect of over 15% in size; note: potency is the fitted concentration of half-maximal effect
Outline: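 Wild-type cells were seeded at 1,500 per well and settled 5 hr at 37 C, 5% CO2, then exposed to DMSO-dissolved compounds for 17 hr. Caspase-Glo 3/7 reagent was added, and luminescence was read after 30min at room temperature.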

[5] = Caspase-3/7 induction in HepG2 cells by small molecules, qHTS cell viability counter screen (AID 1346981); note: nearly all actives have a fitted effect of over 30% in size; note: potency is the fitted concentration of half-maximal effect
Outline: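 In this quantitative HTS counter screen, compounds delivered in DMSO were left on unmodified HepG2 cells for 16 hr at 37 C. Viability was then determined fluorometrically with CellTiter-Fluor, in parallel with caspase-3/7 induction in the same wells.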

[6] = target: Nuclear receptor subfamily 1 group I member 2 (Homo sapiens) (UniProt O75469); test: Human pregnane X receptor (PXR) small molecule agonists, qHTS assay (AID 1346982); note: nearly all actives have a fitted effect of over 35% in size; note: potency is the fitted concentration of half-maximal effect
Outline: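 Reporter HepG2 cells expressing PXR-Luc are cultured in charcoal-stripped FBS (5%), treated with compounds for 24 hr at 37 C, and assayed by ONE-Glo luminescence after 30 min at room temperature.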

[7] = target: Cytochrome P450 2D6 (Homo sapiens) (UniProt P10635); test: Cytochrome P450 Family 2 Subfamily D Member 6 (CYP2D6) small molecule antagonists: luciferase reporter qHTS assay (AID 1671196); note: nearly all actives have a fitted effect of over 50% in size; note: potency is the fitted concentration of half-maximal effect
Outline: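 Test chemicals meet CYP2D6 plus proluciferin substrate (10 min, RT); NADPH regenerating solution then drives turnover for 1 h. Detection reagent halts the reaction; luminescence measured after 20 min.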

[8] = target: Cytochrome P450 2C19 (Homo sapiens) (UniProt P33261); test: Cytochrome P450 Family 2 Subfamily C Member 19 (CYP2C19) small molecule antagonists: luciferase reporter qHTS assay (AID 1671197); note: nearly all actives have a fitted effect of over 65% in size; note: potency is the fitted concentration of half-maximal effect
Outline: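 Compounds were tested on CYP2C19 activity via proluciferin conversion to luciferin. The 37C, 1 h reaction followed NADPH addition; detection reagent stopped it.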

[9] = target: Cytochrome P450 2C9 (Homo sapiens) (UniProt P11712); test: Cytochrome P450 Family 2 Subfamily C Member 9 (CYP2C9) small molecule antagonists: luciferase reporter qHTS assay (AID 1671198); note: nearly all actives have a fitted effect of over 50% in size; note: potency is the fitted concentration of half-maximal effect
Outline: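 CYP2C9 activity was measured with a P450-Glo proluciferin substrate. Enzyme–substrate mix was held with compound for 10 min at room temperature, then NADPH regeneration solution was added for 1 h at 37C. Luciferin product was read as luminescence.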

[10] = target: Cytochrome P450 1A2 (Homo sapiens) (UniProt P05177); test: Cytochrome P450 Family 1 Subfamily A Member 2 (CYP1A2) small molecule antagonists: luciferase reporter qHTS assay (AID 1671199); note: nearly all actives have a fitted effect of over 50% in size; note: potency is the fitted concentration of half-maximal effect
Outline: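 Steps: enzyme-substrate mix dispensed; test compounds and furafylline control pinned in; 10 min room temperature; NADPH regeneration solution added, 1 h; reaction stopped with luciferin detection reagent; luminescence read after 20 min.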

[11] = target: Cytochrome P450 3A4 (Homo sapiens) (UniProt P08684); test: Cytochrome P450 Family 3 Subfamily A Member 4 (CYP3A4) small molecule antagonists: luciferase reporter qHTS assay (AID 1671201); note: nearly all actives have a fitted effect of over 50% in size; note: potency is the fitted concentration of half-maximal effect
Outline: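 Room-temperature assay throughout: 10 min compound–enzyme/substrate preincubation, 1 h reaction after NADPH regeneration solution, 20 min detection. Luciferin formed from proluciferin substrate is quantified by luminescence.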

[12] = target: Voltage-gated inwardly rectifying potassium channel KCNH2 (Homo sapiens) (UniProt Q12809); test: Human Ether-a-go-go-Related Gene (hERG) channel small molecule antagonists: fluorescence cell-based qHTS assay (AID 1671200); note: nearly all actives have a fitted effect of over 50% in size; note: potency is the fitted concentration of half-maximal effect
Outline: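 Cell line hERG-U2OS; dye FluxOR II, 1 h RT dark; Tl+ stimulus; ex 480/em 540 nm, read each second for 2 min.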

[13] = target: Nuclear receptor subfamily 1 group I member 2 (Rattus norvegicus) (UniProt Q9R1A7); test: Rat pregnane X receptor (rPXR) activation by small molecules, qHTS assay (AID 1346983); conditions: rPXR luciferase reporter cells, One-Glo luminescence, 24 h; stronger effect = higher value; note: nearly all actives have a fitted effect of over 20% in size
Outline: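 Cell-based rPXR luciferase reporter assay, 2,000 cells per well, rested 5hr at 37 C before compound addition in DMSO, then 24 hr at 37 C. One-Glo reagent was added and luminescence read after 30 min at room temperature.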

Sequence of Nuclear receptor subfamily 1 group I member 2 (Homo sapiens) (O75469 whole entry, looked up): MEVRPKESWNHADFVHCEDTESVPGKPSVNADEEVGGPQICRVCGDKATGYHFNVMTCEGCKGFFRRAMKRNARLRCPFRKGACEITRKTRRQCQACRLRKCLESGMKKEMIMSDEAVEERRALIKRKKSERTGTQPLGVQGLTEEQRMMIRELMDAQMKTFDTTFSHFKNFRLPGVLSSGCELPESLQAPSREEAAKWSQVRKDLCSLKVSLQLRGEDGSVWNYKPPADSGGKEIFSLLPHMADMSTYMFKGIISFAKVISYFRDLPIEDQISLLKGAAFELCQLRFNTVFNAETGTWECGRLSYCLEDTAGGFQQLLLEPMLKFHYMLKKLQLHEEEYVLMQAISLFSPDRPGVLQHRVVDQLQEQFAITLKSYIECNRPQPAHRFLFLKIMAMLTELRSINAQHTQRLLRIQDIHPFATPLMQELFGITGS
Sequence of Nuclear receptor subfamily 1 group I member 2 (Rattus norvegicus) (Q9R1A7 whole entry, looked up): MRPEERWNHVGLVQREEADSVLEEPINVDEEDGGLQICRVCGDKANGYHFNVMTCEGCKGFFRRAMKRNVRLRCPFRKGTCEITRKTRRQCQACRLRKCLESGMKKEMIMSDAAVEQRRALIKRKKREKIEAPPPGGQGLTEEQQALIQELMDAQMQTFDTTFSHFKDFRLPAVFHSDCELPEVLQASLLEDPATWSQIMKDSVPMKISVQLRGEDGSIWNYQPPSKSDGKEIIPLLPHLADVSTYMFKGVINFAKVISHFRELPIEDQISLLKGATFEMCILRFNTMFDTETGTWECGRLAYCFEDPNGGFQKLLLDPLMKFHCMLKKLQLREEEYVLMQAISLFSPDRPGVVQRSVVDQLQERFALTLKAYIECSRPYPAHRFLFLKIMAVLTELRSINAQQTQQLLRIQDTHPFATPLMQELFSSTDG
Sequence of Cytochrome P450 2D6 (Homo sapiens) (P10635 whole entry, looked up): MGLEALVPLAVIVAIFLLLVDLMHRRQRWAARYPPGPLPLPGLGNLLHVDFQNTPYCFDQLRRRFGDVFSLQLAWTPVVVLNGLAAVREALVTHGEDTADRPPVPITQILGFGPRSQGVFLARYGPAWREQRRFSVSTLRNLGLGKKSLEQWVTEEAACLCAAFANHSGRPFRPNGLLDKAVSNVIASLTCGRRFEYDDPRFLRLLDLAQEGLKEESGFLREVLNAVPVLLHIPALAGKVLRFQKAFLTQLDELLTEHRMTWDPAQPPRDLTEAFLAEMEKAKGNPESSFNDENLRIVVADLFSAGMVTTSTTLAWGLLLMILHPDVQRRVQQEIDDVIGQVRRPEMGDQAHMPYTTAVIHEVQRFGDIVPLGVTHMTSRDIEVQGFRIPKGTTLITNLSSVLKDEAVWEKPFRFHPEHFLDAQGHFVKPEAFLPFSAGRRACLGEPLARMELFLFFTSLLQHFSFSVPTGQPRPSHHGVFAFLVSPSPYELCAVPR
Sequence of Cytochrome P450 1A2 (Homo sapiens) (P05177 whole entry, looked up): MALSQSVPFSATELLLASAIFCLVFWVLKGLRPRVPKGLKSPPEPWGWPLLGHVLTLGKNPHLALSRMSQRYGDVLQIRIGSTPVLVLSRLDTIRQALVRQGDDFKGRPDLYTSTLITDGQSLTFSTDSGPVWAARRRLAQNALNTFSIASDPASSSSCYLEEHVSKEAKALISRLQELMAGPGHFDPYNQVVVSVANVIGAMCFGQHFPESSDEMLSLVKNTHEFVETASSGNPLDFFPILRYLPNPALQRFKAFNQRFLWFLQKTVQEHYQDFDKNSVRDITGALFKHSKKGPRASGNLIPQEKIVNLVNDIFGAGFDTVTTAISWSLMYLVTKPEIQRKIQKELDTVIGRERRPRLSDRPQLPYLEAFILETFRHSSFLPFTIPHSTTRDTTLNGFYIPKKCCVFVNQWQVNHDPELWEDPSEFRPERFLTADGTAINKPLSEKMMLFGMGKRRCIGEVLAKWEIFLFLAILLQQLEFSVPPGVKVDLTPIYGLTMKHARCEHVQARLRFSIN
Sequence of Cytochrome P450 2C9 (Homo sapiens) (P11712 whole entry, looked up): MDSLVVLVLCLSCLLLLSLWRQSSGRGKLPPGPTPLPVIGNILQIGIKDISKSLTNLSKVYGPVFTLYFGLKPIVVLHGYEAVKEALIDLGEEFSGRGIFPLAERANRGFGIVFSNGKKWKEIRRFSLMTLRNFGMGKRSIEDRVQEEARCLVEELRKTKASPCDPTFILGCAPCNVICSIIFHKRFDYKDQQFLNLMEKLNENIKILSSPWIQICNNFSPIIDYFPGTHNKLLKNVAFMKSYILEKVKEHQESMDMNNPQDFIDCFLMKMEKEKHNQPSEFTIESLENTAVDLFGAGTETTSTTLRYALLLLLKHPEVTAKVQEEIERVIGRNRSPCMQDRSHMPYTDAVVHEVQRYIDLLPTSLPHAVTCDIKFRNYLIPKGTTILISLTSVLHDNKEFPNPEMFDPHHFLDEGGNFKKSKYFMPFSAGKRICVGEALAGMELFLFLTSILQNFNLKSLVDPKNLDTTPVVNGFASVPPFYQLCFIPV
Sequence of Cytochrome P450 2C19 (Homo sapiens) (P33261 whole entry, looked up): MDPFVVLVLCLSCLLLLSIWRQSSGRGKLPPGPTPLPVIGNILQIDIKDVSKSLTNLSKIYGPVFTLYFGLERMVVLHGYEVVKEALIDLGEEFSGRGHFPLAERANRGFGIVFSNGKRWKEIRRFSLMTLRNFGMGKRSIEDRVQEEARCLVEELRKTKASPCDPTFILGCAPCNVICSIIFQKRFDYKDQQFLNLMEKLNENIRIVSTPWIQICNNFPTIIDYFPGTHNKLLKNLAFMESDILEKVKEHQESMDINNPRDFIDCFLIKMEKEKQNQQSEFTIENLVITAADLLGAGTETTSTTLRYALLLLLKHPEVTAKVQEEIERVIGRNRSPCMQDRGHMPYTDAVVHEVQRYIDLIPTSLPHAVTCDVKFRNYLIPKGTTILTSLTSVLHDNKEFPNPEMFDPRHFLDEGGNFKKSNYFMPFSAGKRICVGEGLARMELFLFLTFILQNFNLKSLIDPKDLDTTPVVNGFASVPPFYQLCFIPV
Sequence of Voltage-gated inwardly rectifying potassium channel KCNH2 (Homo sapiens) (Q12809 whole entry, looked up): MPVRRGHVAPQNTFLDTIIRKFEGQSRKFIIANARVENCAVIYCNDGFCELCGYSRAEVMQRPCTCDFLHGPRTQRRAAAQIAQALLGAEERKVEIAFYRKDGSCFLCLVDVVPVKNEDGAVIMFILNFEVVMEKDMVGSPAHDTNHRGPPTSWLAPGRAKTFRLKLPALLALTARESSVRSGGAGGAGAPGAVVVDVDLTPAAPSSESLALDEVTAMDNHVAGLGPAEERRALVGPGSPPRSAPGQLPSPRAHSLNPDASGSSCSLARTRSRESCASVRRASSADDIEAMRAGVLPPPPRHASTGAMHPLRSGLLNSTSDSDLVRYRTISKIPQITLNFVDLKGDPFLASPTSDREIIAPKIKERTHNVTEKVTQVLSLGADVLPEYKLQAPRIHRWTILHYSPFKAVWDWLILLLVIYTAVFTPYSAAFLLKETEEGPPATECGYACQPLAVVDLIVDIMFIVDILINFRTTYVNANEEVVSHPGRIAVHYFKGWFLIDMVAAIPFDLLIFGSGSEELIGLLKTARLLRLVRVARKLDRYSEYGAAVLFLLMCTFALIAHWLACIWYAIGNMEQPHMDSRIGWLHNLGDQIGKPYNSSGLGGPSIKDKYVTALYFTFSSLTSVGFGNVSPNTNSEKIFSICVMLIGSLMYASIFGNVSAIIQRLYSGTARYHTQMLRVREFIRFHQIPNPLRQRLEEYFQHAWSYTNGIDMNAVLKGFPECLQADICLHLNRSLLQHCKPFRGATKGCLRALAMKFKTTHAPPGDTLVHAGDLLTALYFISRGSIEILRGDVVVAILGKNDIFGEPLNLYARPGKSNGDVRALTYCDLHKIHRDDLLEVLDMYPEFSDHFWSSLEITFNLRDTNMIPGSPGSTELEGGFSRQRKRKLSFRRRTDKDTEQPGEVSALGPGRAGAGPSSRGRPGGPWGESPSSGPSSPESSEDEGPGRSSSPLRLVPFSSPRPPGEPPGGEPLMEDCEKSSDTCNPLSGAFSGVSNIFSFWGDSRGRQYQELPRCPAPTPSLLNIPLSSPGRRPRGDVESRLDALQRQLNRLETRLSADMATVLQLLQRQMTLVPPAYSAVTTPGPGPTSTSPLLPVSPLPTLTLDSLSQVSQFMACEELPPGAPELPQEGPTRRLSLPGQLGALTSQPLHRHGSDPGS
Sequence of Cytochrome P450 3A4 (Homo sapiens) (P08684 whole entry, looked up): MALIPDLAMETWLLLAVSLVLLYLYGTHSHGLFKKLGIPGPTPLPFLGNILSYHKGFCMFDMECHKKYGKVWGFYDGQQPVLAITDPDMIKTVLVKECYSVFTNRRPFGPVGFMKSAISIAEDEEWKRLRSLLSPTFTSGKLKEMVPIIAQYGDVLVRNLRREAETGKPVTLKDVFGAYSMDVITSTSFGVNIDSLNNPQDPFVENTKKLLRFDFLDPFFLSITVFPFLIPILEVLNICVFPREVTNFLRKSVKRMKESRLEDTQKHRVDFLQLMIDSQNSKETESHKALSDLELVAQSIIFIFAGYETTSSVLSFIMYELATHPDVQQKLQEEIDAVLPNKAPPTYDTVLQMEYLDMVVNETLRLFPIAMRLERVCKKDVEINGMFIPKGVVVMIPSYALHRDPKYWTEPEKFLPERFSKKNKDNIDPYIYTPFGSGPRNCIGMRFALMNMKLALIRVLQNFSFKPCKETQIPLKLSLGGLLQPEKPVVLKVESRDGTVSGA

SMILES	Potency [1]	Potency [2]	Potency [3]	Potency [4]	Potency [5]	Potency [6]	Potency [7]	Potency [8]	Potency [9]	Potency [10]	Potency [11]	Potency [12]	max activation [13]
Brc1ccc(Oc2ccc(Br)cc2)cc1	inactive	inactive	inactive	inactive	inactive	inactive	inactive	12.6 µM (active) and 5.03 µM (active)	35.6 µM (active)	22.5 µM (active) and 20 µM (active)	inactive	–	–
CS(=O)(=O)c1ccc(Cl)cc1	inactive	inactive	inactive	inactive	inactive	inactive	inactive	inactive	–	inactive	inactive	–	–
Cc1cc(C)cc(O)c1	6.31 µM (active) and inactive	12.2 µM (active) and inactive	1.73 µM (active) and inactive	inactive	–	inactive	inactive	40 µM (active) and 73.1 µM (active)	–	35.7 µM (active) and 41.1 µM (active)	inactive	inactive	–
O=c1n(CCCN2CCN(c3cccc(Cl)c3)CC2)nc2ccccn12	inactive	inactive	inactive	inactive	inactive	–	–	–	–	–	–	–	-1.08% (inactive)
NCCNCCNCCN	inactive	inactive	inactive	inactive	inactive	–	–	–	–	–	–	–	-2.83% (inactive)
N[C@@H](Cc1cc(I)c(Oc2ccc(O)c(I)c2)c(I)c1)C(=O)O	inactive	inactive	inactive	–	inactive	inactive and 63.7 µM (active)	inactive	inactive and 74 µM (active)	–	–	–	inactive	-2.4% (inactive)
CN=C(NC#N)NCCSCc1nc[nH]c1C	inactive	inactive	inactive	inactive	inactive	–	31.4 µM (active) and 15.5 µM (active)	22.2 µM (active) and 34.7 µM (active)	–	inactive	–	inactive	–
CO[Si](CCCNCCN)(OC)OC	31.6 µM (active) and inactive	inactive	5.53 µM (active) and inactive	27.7 µM (active) and inactive	62 µM (active) and inactive	13.9 µM (active) and inactive	inactive	inactive	–	–	inactive	inactive	–
CC(O)CNCC(C)O (configuration not stated)	inactive	inactive	inactive	inactive	inactive	61.5 µM (active) and inactive	inactive	20.1 µM (active) and 71 µM (active)	–	inactive	31.9 µM (active) and inactive	–	–
COCN(COC)c1nc(N(COC)COC)nc(N(COC)COC)n1	inactive	inactive	inactive	inactive	–	54.5 µM (active)	inactive	–	–	inactive	inactive	inactive	–
C=C1C[C@]23C[C@@]1(O)CC[C@H]2[C@@]12C=C[C@H](O)[C@@](C)(C(=O)O1)[C@H]2[C@@H]3C(=O)O	–	inactive	inactive	inactive	inactive	–	–	–	–	–	–	–	–
Cc1cc(CC(=O)O)n(C)c1C(=O)c1ccc(Cl)cc1	inactive	inactive	inactive	inactive	inactive	–	inactive	–	–	inactive	inactive	–	-4.94% (inactive) and -11.5% (inactive)
NC(=O)c1ncn([C@@H]2O[C@H](CO)[C@@H](O)[C@H]2O)n1	inactive	inactive	inactive	inactive	inactive	9.1 µM (active) and inactive	inactive	inactive	–	inactive	inactive	–	–
OCC(CO)(CO)CO	inactive	inactive	inactive	inactive	inactive	inactive	inactive	inactive	–	inactive	inactive	–	–
c1cnc2c(c1)ccc1cccnc12	1.26 µM (active)	inactive	4.37 µM (active) and 6.11 µM (active) and 9.69 µM (active)	978 nM (active) and 1.37 µM (active) and inactive	inactive	2.76 µM (active) and 10.9 µM (active) and 24.3 µM (active)	–	10.1 µM (active) and 8.94 µM (active) and 10 µM (active)	–	10.1 µM (active) and 14.2 µM (active) and 11.2 µM (active)	inactive	inactive	–
CC(=O)CC(=O)N(C)C	inactive	inactive	inactive	inactive	inactive	inactive	inactive	inactive	–	inactive	inactive	–	–
Cc1ccc(Cl)cc1	inactive	inactive	inactive	inactive	inactive	inactive	33.5 µM (active) and inactive	inactive	–	inactive	inactive	–	–
CCc1cccc(CC)c1N	inactive	inactive	inactive	inactive	inactive	inactive	inactive	inactive and 79.6 µM (active)	–	22.6 µM (active) and 5.64 µM (active)	inactive	–	–
Cc1cccc(C)c1[N+](=O)[O-]	inactive	inactive	inactive	inactive	inactive	inactive	inactive	inactive	–	inactive	inactive	–	–
O=C1OC(=O)c2c(Cl)c(Cl)c(Cl)c(Cl)c21	inactive	inactive	inactive	inactive	inactive	inactive	inactive	–	–	inactive	inactive	inactive	–

SMILES	Potency [1]	Potency [2]	Potency [3]	Potency [4]	Potency [5]	Potency [6]	Potency [7]	Potency [8]	Potency [9]	Potency [10]	Potency [11]	Potency [12]	max activation [13]
Nc1cccc(C(F)(F)F)c1	inactive	inactive	inactive	inactive	inactive	inactive	inactive	inactive	–	inactive	inactive	–	–
N#CCC(=O)O	inactive	inactive	inactive	inactive	inactive	–	inactive	inactive	inactive	inactive	inactive	inactive	–
NC(N)=S	inactive	inactive	inactive	inactive	inactive	inactive	inactive	39.1 µM (active)	–	inactive	inactive	–	–
Nc1cccc(N)n1	inactive	inactive	inactive	inactive	inactive	inactive	–	39.9 µM (active)	–	inactive	inactive	–	–
CCc1cccc(O)c1	inactive	inactive	inactive	inactive	inactive	inactive	inactive	40.8 µM (active)	–	–	inactive	inactive	–
CC[N+](CC)(CC(=O)Nc1c(C)cccc1C)Cc1ccccc1	inactive	inactive	inactive	inactive	inactive	–	11.2 nM (active) and inactive	39.9 µM (active) and inactive	–	inactive	–	–	–
CC(C)(C)NC[C@H](O)COc1nsnc1N1CCOCC1	inactive	inactive	inactive	inactive	inactive	–	–	inactive	inactive	–	–	inactive	–
O=C(c1ccccc1)c1ccc(O)c(O)c1O	–	inactive	69.1 µM (active) and 61.1 µM (active)	inactive	61.6 µM (active)	54.9 µM (active)	63.8 µM (active)	80.4 µM (active) and 63.3 µM (active)	40.3 µM (active) and 63.3 µM (active)	–	inactive	inactive	–
CCN(CC)CCNC(=O)c1ccc(N)cc1	inactive	inactive	inactive	inactive	inactive	–	–	–	–	–	–	inactive	–
Clc1cccc(Cl)c1NC1=NCCN1	inactive	inactive	inactive	inactive	inactive	–	–	–	–	–	–	inactive	–
Nc1nc(N)c2nc(-c3ccccc3)c(N)nc2n1	inactive	inactive	–	inactive	inactive	49.1 µM (active) and 61.1 µM (active) and 26.6 µM (active)	64 µM (active) and inactive	inactive	–	36 µM (active) and 31.7 µM (active) and 24.5 µM (active)	–	inactive	–
CCCCCC(C)=O	inactive and 61.1 µM (active)	inactive	inactive	inactive	inactive	inactive	inactive	81.3 µM (active) and inactive	–	inactive	inactive	–	–
O=C(NCC1CCCCN1)c1cc(OCC(F)(F)F)ccc1OCC(F)(F)F (configuration not stated)	60 µM (active)	inactive	inactive	inactive	inactive	–	–	inactive	–	inactive	–	–	–
CCCN(CCC)C(=O)SCC	inactive	inactive	inactive	inactive	inactive	inactive	inactive	inactive	–	inactive	inactive	–	–
CCCCCCCCC(=O)O	inactive	inactive	–	inactive	inactive	inactive	34.4 µM (active) and inactive	30.7 µM (active)	61.3 µM (active) and 79.6 µM (active)	38.6 µM (active)	inactive	inactive	–
C=C(CC(=O)O)C(=O)O	–	inactive	inactive	inactive	inactive	–	–	–	–	–	–	inactive	–
CC(CN1c2ccccc2Sc2ccccc21)N(C)C (configuration not stated)	44.7 µM (active) and 48.6 µM (active)	inactive	61.1 µM (active)	inactive	–	19.3 µM (active) and inactive	–	8.05 µM (active) and 10 µM (active) and 7.76 µM (active)	–	–	inactive	22.1 µM (active) and 21.9 µM (active) and 21.3 µM (active)	–
NC1CCCCC1N (configuration not stated)	inactive	inactive	inactive	inactive	inactive	–	–	–	–	–	–	inactive	–
CC(=O)OC(C)(C)C1CC=C(C)CC1 (configuration not stated)	inactive	inactive	inactive	inactive	inactive	inactive	inactive	35.6 µM (active)	–	inactive	inactive and 31.7 µM (active)	–	–
